Measured values published in PubChem BioAssay (NCATS).
Records with an inconclusive call do not appear. The source made the active and inactive calls. Calls follow the shape of the dose curve; as a rule, active = well fitted curve in the direction sought with a large enough effect; inconclusive = small, poorly fitted or top-dose-only effect, or another doubt; inactive = no such curve, though single readings can be large or run the other way.

Experiment: HPAF-II 12hr Apoptosis Induction qHTS against the NCATS CANVASS Library (AID 1347358); also: 0% is about no effect
Settings: HPAF-II caspase-3/7 Caspase-Glo luminescence; series mostly up to 46.1 µM; caspase activation: at the top concentration
From the text: Natural products and their derivatives continue to be wellsprings of nascent therapeutic potential. However, many laboratories have limited resources for biological evaluation, leaving their previously isolated or synthesized compounds largely or completely untested. To address this issue, the Canvass library of natural products was assembled (https://tripod.nih.gov/canvass), in collaboration with academic and industry researchers, for quantitative high-throughput screening (qHTS) across a diverse set of cell-based and biochemical assays. The pure (>85% purity by liquid chromatography/mass spectrometry [LC/MS]) Canvass library of 346 natural products were submitted by 45 academic laboratories and companies around the world. We collected pure natural products to circumvent deconvolution and structure elucidation due to time and resource limitations. The library was formatted into 1536-well plates and evaluated in 50 qHTS (in an 11-pnt concentration series) bioassays with broad scope of disease-relevant mechanisms. The resulting data set from 50 different assays was then systematically analyzed to identify overall trends and specific natural products with interesting biological activities. Reported herein are the results of each individual qHTS and their corresponding assay protocol. The Caspase-Glo (R) (Promega) is a homogeneous, luminescent assay that measures caspase activity. The detection substrate contains tetrapeptide sequence DEVD in an "add-mix-measure" format. The reagent generates a luminescent signal produced by a thermostable luciferase. The luminescence is proportional to the amount of caspase activity in the assay reaction. National Center for Advancing Translational Sciences (NCATS), Rockville, MD National Institute of Health (NIH), Bethesda, Maryland
Cancer Cell Apoptosis Assay 1. In a 1536 well, white solid bottom tissue culture plates (Corning 7494), HPAF-II cancer cells in DMEM + 10% FBS + 1% P/S media were dispensed in each well at a final concentration of 500 cells / well (5uL volume) using the Multidrop Combi (Thermo Fisher Scientific) dispenser. 2. Compounds were pin transferred (~23nL volume) via Wako Pin-tool (Wako Automation, Richmond VA) equipped with a 1536 pin head. The assay plates were treated with compounds in a concentration series with a final concentration range of 0.17nM to 103uM. 3. Doxorubicin was used as a control in a 16pnt titration (1mM; 1:2 dilution; 16-points; n = 2; column 3, rows 1 - 32) and was pin transferred via Wako Pin-tool equipped with a 1536 pin head. The final concentration range of doxorubicin is 0.1nM - 4uM. 4. The assay plates were incubated for 12 hours at 37 degrees C/5% CO2/95% Rh. 5. 3uL Caspase-Glo 3/7 (R) (Promega) detection reagent was then added to the assay plates (columns 2 - 48, rows 1 - 32) and incubated at room temperature, covered from light, for 15 min. 6. Luminescence signal was acquired via the ViewLux plate reader (PerkinElmer) using a clear filter, 20 second exposure and 2x binning settings.

| SMILES | caspase activation |
| --- | --- |
| C[C@@]12CCC[C@@](C)(C(=O)O)[C@H]1CC[C@@]13C[C@@H](CC[C@H]12)[C@](C)(O)C3 | 15.5% (inactive) |
| C/C=C/C(=O)C1(O)CC2CC(C(=O)O)CC(C)C2C1C1=C2C(=O)NC(=O)C2=C(CCCCC)C(C)O1 (stereo not given) | -2.79% (inactive) |
| O=C1CC(c2ccc(O)cc2)Oc2ccccc21 (stereo not given) | -9.24% (inactive) |
| CC(C)=CCC[C@]1(C)[C@H]2CC(=O)[C@@]3(CO3)[C@@H]1C2 | 1.56% (inactive) |
| CC[C@@H]1C[C@@]2(CC)OC(=O)[C@@]3(CC)[C@H](CC)[C@@H]1[C@@H]23 | -2.17% (inactive) |
| O=C1CC2OCC=C3CN4C5CC3C2[C@@H]2N1c1ccccc1[C@]52C[C@@H]4C1=C[C@H]2C3CC4N(CC[C@@]45c4ccccc4N(C1=O)[C@@H]25)C/C3=C/CO (stereo not given in full) | 13% (inactive) |
| CC[C@H]1[C@H](C)[C@H](c2cc(OC)c(OC)cc2OC)[C@@H](C)[C@H](c2cc(OC)c(OC)cc2OC)[C@@]12C=C(OC)C(=O)C=C2OC | 1% (inactive) |
| CC(C)C[C@@H]1c2c(O)c(C=O)c(O)c(C=O)c2O[C@]2(C)C=C[C@@H](C(C)C)C[C@H]12 | 5.02% (inactive) |
| C=C1[C@@]2(C)CC3C4(C)CCC(O)C(C)(C)C4CCC3(C)[C@]1(C(=O)OC)C(=O)C(C)(O)C2=O (stereo not given in full) | -2.8% (inactive) |
| C/C(=C\[C@H](C)C(=O)C[C@H](O)CC1CC(=O)NC(=O)C1)[C@@H]1OC(=O)CCCC/C=C/[C@@H](O)C[C@@H]1C | 3.21% (inactive) |
| COc1cc2c(cc1OC)[C@@H](c1ccc3c(c1)OCO3)C(C)[C@@H](C)C2=O (stereo not given in full) | 3.81% (inactive) |
| C/C(=C\[C@H](C)C(=O)/C=C/CC1CC(=O)NC(=O)C1)[C@@H]1OC(=O)CCCC/C=C/[C@H](O)[C@@H](O)[C@@H]1C | 4.28% (inactive) |
| O[C@H]1C=C2[C@H]3CN(Cc4cc5c(cc43)OCO5)[C@H]2C[C@@H]1O | -3.81% (inactive) |
| CN1C(=O)C(=O)N2C(=C[C@]3(c4c[nH]c5ccccc45)c4ccccc4N[C@H]23)C1=O | 2.57% (inactive) |
| COc1ccc([C@@H]2CC(=O)c3c(cc(O)c(C/C=C(\C)CCC=C(C)C)c3O)O2)cc1 | 1.72% [at 9.19 µM] (inactive) |
| C/C(=C\[C@@H](C)CC/C=C/CC/C=C/C(=O)O)[C@@H](O)[C@H](C)C(=O)CCCC1CC(=O)NC(=O)C1 | -2.44% (inactive) |
| C/C(=C\CC[C@@H](C)[C@H]1CC[C@]2(C)C3=CCC4C(C)(C)[C@@H](O)C[C@@H](O)[C@]4(C)C3[C@H](O)C[C@@]12C)CO (stereo not given in full) | 9.38% (inactive) |
| CN1CC[C@@]2([C@@]34CCN(C)[C@@H]3Nc3ccccc34)c3ccccc3N[C@@H]12 | 4.92% (inactive) |
| CN1CC[C@@]23c4ccccc4N[C@@H]1[C@@]21CCN(C)[C@@H]3Nc2ccccc21 | 5.22% (inactive) |
| COC1C(C)OC(OCC23C[C@@H]4[C@H](C)CC[C@H]4C4(C=O)CC2C=C(C(C)C)C34C(=O)O)[C@@H](O)[C@H]1O (stereo not given in full) | -3.06% (inactive) |

| SMILES | caspase activation |
| --- | --- |
| COc1ccc2[nH]c3c(c2c1)CCN1C[C@H]2C[C@@H](OC(=O)c4cc(OC)c(OC)c(OC)c4)[C@H](OC)[C@@H](OC)[C@H]2C[C@H]31 | 5.01% (inactive) |
| CN1CC[C@]2(c3cccc4c3N[C@H]3N(C)CC[C@@]43[C@]34CCN(C)[C@H]3Nc3ccccc34)c3ccccc3N[C@H]12 | -2.45% (inactive) |
| CC(CCC[C@]1(C)C(=O)C=C[C@@]23C[C@]4(C)O[C@@H](C[C@@H]4[C@H]2O)C31)C(=O)O (stereo not given in full) | -2.15% (inactive) |
| C/C1=C/[C@@H](C)[C@H](O)C/C=C/CC/C=C/C(=O)O[C@@H]1[C@H](C)C(=O)CCCC1CC(=O)NC(=O)C1 | -4.82% (inactive) |
| CC(=O)c1c(C)cc2c(c1O)C(=O)c1c(O)cc(O)cc1C2=O | 1.77% (inactive) |
| CCC(=O)N[C@@H](C[C@H](C)C(Cl)(Cl)Cl)C(=O)N1C(=O)C=C(OC)[C@@H]1CC(C)C | 0.955% (inactive) |
| O=C1c2c(O)cc(O)cc2OC(c2ccc(O)cc2)C1O (stereo not given) | -0.458% (inactive) |
| CC(C)=CCCC(C)(O)[C@H]1CC=C(C)C(O)C1 (stereo not given in full) | 5.29% (inactive) |
| C/C(=C\[C@H](C)C(=O)C[C@H](O)CC1CC(=O)NC(=O)C1)[C@@H]1OC(=O)CCCC/C=C/C[C@@H](O)[C@@H]1C | 3.88% (inactive) |
| C=C1CCC2C(C)(C(=O)O)CCC(CC/C(C)=C/C(=O)NC(CCC(N)=O)C(=O)O)[C@@]2(C)C1 (stereo not given in full) | 3.97% (inactive) |
| CC(C)=CC[C@H]1C[C@@]2(CC=C(C)C)C(=O)[C@](CC=C(C)C)(C(=O)C(C(=O)c3ccccc3)=C2O)C1(C)C | -4.22% (inactive) |
| CCC(=O)CCCCC[C@@H]1NC(=O)[C@H]2CCCCN2C(=O)[C@H](C(C)C)NC(=O)[C@H](Cc2cn(OC)c3ccccc23)NC1=O | 16.3% (inactive) |
| C=CC(CCCCC)C1C(=O)NC(=O)C1C(=O)C1C2C(C)CC(C(=O)O)CC2CC1(O)C(=O)/C=C/C (stereo not given) | 3.72% (inactive) |
| C[C@]12CCC[C@](C)(C(=O)O)[C@@H]1CC[C@@]1(C)c3cocc3CC[C@H]21 | -0.81% (inactive) |
| O=Cc1ccc2n1C[C@]1(OC2)O[C@H](CO)[C@@H](O)[C@@H]1O | 2.23% (inactive) |
| CC(=O)O[C@H]1c2ccccc2-c2c3c(cc4c2[C@@H]1N(C(C)=O)CC4)OCO3 | -5.17% (inactive) |
| C/C=C/C1C=CC2CC(C)CC(C)C2C1C(=O)CC(=O)NC(CO)C/C=C/CCCCC (stereo not given) | 8.8% (inactive) |
| O=Cc1ccc2n1C[C@]1(C[C@H](O)[C@@H](CO)O1)OC2 | 8.46% (inactive) |
| C/C(=C\[C@H](C)C(=O)CCCC1CC(=O)NC(=O)C1)[C@@H]1OC(=O)/C=C/CC/C=C/[C@H](O)[C@@H](O)[C@@H]1C | 6.3% (inactive) |
| C[C@@]12CCC[C@@](C)(C(=O)OP(=O)(O)OC[C@H]3O[C@@H](n4cnc5c(N)ncnc54)[C@H](O)[C@@H]3O)[C@H]1C[C@@H](O)[C@@]13C[C@@H](CC[C@@H]21)[C@](C)(O)C3 | -2.44% (inactive) |
